In PubChem BioAssay AID1159580 (chemical genetic matrix, 2015):
Screen size: about 5,500 compounds; about 2,000 (36%) were called active. Another 18% or so got no clear call; they are omitted. Rule as the data show it: active = normalized growth mostly below about 0.91 (no sharp cut-off); inconclusive = no clear call, values can overlap the other calls; inactive = mostly above about 0.92. The list shows a part of the results.

Test: chemical genetic growth profiling, strain panel (AID 1159580);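 also: tested at 20 µM; growth read once vehicle control cultures reached saturation at 30 °C; 1 = growth at the plate median or of vehicle wells; lower values mean less growth of the strain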
Details: S. cerevisiae deletion strains, growth OD
[1] = locus YAL013W, strain DEP1, active compounds read low
[2] = locus YBR229C, strain ROT2, active compounds read low
[3] = locus YDL101C, strain DUN1, active compounds read low
[4] = locus YGR078C, strain PAC10, active compounds read low
[5] = locus YJL187C, strain SWE1, active compounds read low
[6] = locus YJR043C, strain POL32, active compounds read low
[7] = locus YJR075W, strain HOC1, active compounds read low
[8] = locus YKL190W, strain CNB1, active compounds read low
[9] = locus YLR039C, strain RIC1, active compounds read low
[10] = locus YLR262C, strain YPT6, active compounds read low
[11] = locus YMR263W, strain SAP30, active compounds read low
[12] = locus YNL153C, strain GIM3, active compounds read low
[13] = locus YNL322C, strain KRE1, active compounds read low
[14] = locus YPL055C, strain LGE1, active compounds read low
[15] = locus YPL241C, strain CIN2, active compounds read low

Measured: normalized growth

CC1(C)C(O)CC(=O)C2(C)C1CC(O)C1(C)C2CCC2(C)C(c3ccoc3)OC(=O)C3OC321 (stereo unspecified)
inactive: [1] 1 | locus YAL021C, strain ccr4, active compounds read low 0.99 | locus YAL026C, strain drs2, active compounds read low 1.02 | locus YAL030W, strain snc1, active compounds read low 1 | locus YBL061C, strain skt5, active compounds read low 1 | locus YBR009C, strain hhf1, active compounds read low 0.999 | locus YBR021W, strain FUR4, active compounds read low 0.931 | locus YBR023C, strain chs3, active compounds read low 0.99 | locus YBR171W, strain sec66, active compounds read low 0.995 | [2] 1 | locus YBR231C, strain swc5, active compounds read low 0.999 | locus YBR279W, strain paf1, active compounds read low 0.997 | locus YCL011C, strain gbp2, active compounds read low 1 | locus YCL016C, strain dcc1, active compounds read low 1.01 | locus YCL029C, strain bik1, active compounds read low 1 | locus YCL061C, strain MRC1, active compounds read low 0.993 | locus YCL069W, strain vba3, active compounds read low 1.03 | locus YCR088W, strain abp1, active compounds read low 0.989 | locus YDL005C, strain med2, active compounds read low 0.99 | locus YDL035C, strain GPR1, active compounds read low 0.989 | locus YDL040C, strain nat1, active compounds read low 0.997 | locus YDL074C, strain BRE1, active compounds read low 0.976 | [3] 1.01 | locus YDL185W, strain tfp1, active compounds read low 1.02 | locus YDL192W, strain arf1, active compounds read low 0.988 | locus YDR001C, strain nth1, active compounds read low 0.999 | locus YDR069C, strain doa4, active compounds read low 1 | locus YDR101C, strain arx1, active compounds read low 1 | locus YDR137W, strain rgp1, active compounds read low 0.997 | locus YDR159W, strain sac3, active compounds read low 0.973 | locus YDR162C, strain NBP2, active compounds read low 1 | locus YDR195W, strain ref2 0.939 | locus YDR297W, strain sur2, active compounds read low 0.985 | locus YDR318W, strain mcm21, active compounds read low 1 | locus YDR334W, strain swr1, active compounds read low 0.998 | locus YDR335W, strain msn5, active compounds read low 1 | locus YDR388W, active compounds read low 1.01 | locus YDR392W, strain spt3, active compounds read low 0.989 | locus YDR502C, strain sam2, active compounds read low 1.02 | locus YEL003W, strain gim4, active compounds read low 0.997 | locus YEL037C, strain rad23, active compounds read low 1.02 | locus YEL061C, strain CIN8 (second series), active compounds read low 0.995 | locus YER015W, strain faa2, active compounds read low 1 | locus YER016W, strain bim1, active compounds read low 1 | locus YER110C, active compounds read low 1.01 | locus YER111C, strain swi4, active compounds read low 0.99 | locus YER155C, strain BEM2 (second series), active compounds read low 0.998 | locus YER155C, strain BEM2, active compounds read low 1 | locus YER167W, strain BCK2, active compounds read low 0.998 | locus YFR010W, strain ubp6, active compounds read low 1.01 | locus YGL078C, strain dbp3, active compounds read low 1.03 | locus YGL086W, strain mad1, active compounds read low 1 | locus YGL167C, strain pmr1, active compounds read low 1.01 | locus YGL173C, strain kem1, active compounds read low 0.994 | locus YGL227W, strain vid30, active compounds read low 0.986 | locus YGL240W, strain doc1, active compounds read low 0.973 | locus YGL248W, strain PDE1, active compounds read low 1 | locus YGL253W, strain hxk2, active compounds read low 1 | [4] 1.01 | locus YGR135W, strain pre9, active compounds read low 1.03 | locus YGR229C, strain SMI1, active compounds read low 1.12 | locus YGR252W, strain gcn5, active compounds read low 0.986 | locus YHR013C, strain ard1, active compounds read low 0.996 | locus YHR027C, strain rpn1, active compounds read low 0.987 | locus YHR079C, strain IRE1 (second series), active compounds read low 1.01 | locus YHR094C, strain hxt1, active compounds read low 1.01 | locus YHR129C, strain ARP1, active compounds read low 0.999 | locus YHR142W, strain chs7, active compounds read low 1.02 | locus YHR200W, strain rpn10, active compounds read low 1 | locus YIL066C, strain RNR3, active compounds read low 0.995 | locus YIL073C, strain SPO22, active compounds read low 1.05 | locus YIL125W, strain kgd1, active compounds read low 1 | locus YIR030C, strain dcg1, active compounds read low 1.01 | locus YJL092W, strain hpr5, active compounds read low 1.01 | locus YJL095W, strain BCK1 (second series), active compounds read low 1.02 | locus YJL095W, strain BCK1, active compounds read low 1.01 | locus YJL115W, strain asf1, active compounds read low 0.993 | locus YJL129C, strain trk1, active compounds read low 0.978 | locus YJL134W, strain LCB3, active compounds read low 1.01 | locus YJL154C, strain vps35, active compounds read low 1 | locus YJL164C, strain tpk1, active compounds read low 1.02 | locus YJL166W, strain qcr8, active compounds read low 0.994 | locus YJL168C, strain set2, active compounds read low 1.01 | locus YJL187C, strain SWE1 (second series), active compounds read low 1.02 | [5] 0.996 | [6] 0.987 | [7] 0.997 | locus YKL009W, strain mrt4, active compounds read low 0.977 | locus YKL068W, active compounds read low 1.01 | locus YKL085W, strain MDH1 (second series), active compounds read low 1 | locus YKL085W, strain MDH1, active compounds read low 1 | locus YKL160W, strain elf1, active compounds read low 1.01 | [8] 1 | locus YKR001C, strain vps1, active compounds read low 0.993 | locus YKR026C, strain gcn3, active compounds read low 0.992 | locus YKR091W, strain srl3, active compounds read low 1 | locus YLL001W, strain dnm1, active compounds read low 1.01 | locus YLL026W, active compounds read low 0.997 | locus YLL041C, strain sdh2, active compounds read low 0.997 | locus YLR027C, strain aat2, active compounds read low 0.984 | [9] 0.95 | locus YLR058C, strain SHM2, active compounds read low 1.01 | locus YLR102C, strain apc9, active compounds read low 1.02 | locus YLR221C, strain rsa3, active compounds read low 0.991 | locus YLR258W, strain gsy2, active compounds read low 1.01 | locus YLR262C, strain YPT6 (second series), active compounds read low 0.998 | [10] 1 | locus YLR268W, strain sec22, active compounds read low 1.01 | locus YLR320W, strain mms22, active compounds read low 1 | locus YLR342W, strain FKS1, active compounds read low 0.984 | locus YLR357W, strain rsc2, active compounds read low 0.99 | locus YLR370C, strain arc18, active compounds read low 1.01 | locus YLR371W, strain rom2, active compounds read low 0.984 | locus YLR384C, strain iki3, active compounds read low 0.999 | locus YLR418C, strain cdc73, active compounds read low 1 | locus YML016C, strain PPZ1, active compounds read low 0.999 | locus YML032C, strain rad52, active compounds read low 1 | locus YML120C, strain ndi1, active compounds read low 1.01 | locus YML124C, strain tub3, active compounds read low 1.01 | locus YMR058W, strain fet3, active compounds read low 1.01 | locus YMR078C, strain ctf18, active compounds read low 1.01 | locus YMR125W, strain sto1, active compounds read low 0.992 | locus YMR129W, active compounds read low 1.01 | locus YMR205C, strain PFK2, active compounds read low 0.982 | locus YMR223W, strain ubp8, active compounds read low 1.01 | locus YMR231W, strain pep5, active compounds read low 1 | [11] 1.02 | locus YMR307W, strain GAS1, active compounds read low 0.975 | locus YNL067W, strain RPL9B, active compounds read low 1.04 | locus YNL071W, strain lat1, active compounds read low 0.996 | locus YNL128W, strain TEP1, active compounds read low 1.02 | [12] 1.03 | locus YNL209W, strain ssb2, active compounds read low 0.995 | locus YNL233W, strain BNI4, active compounds read low 1 | locus YNL248C, strain rpa49, active compounds read low 0.99 | locus YNL250W, strain rad50, active compounds read low 1.02 | locus YNL271C, strain bni1, active compounds read low 1.01 | locus YNL298W, strain CLA4, active compounds read low 1.02 | locus YNL307C, strain MCK1, active compounds read low 1.01 | locus YNL322C, strain KRE1 (second series), active compounds read low 0.998 | [13] 1.01 | locus YNR049C, strain mso1, active compounds read low 0.997 | locus YNR052C, strain pop2, active compounds read low 1.02 | locus YOL012C, strain htz1 0.761 | locus YOL147C, strain pex11, active compounds read low 1.01 | locus YOR001W, strain rrp6, active compounds read low 0.984 | locus YOR061W, strain CKA2, active compounds read low 1.01 | locus YOR069W, strain VPS5, active compounds read low 1.01 | locus YOR070C, strain gyp1, active compounds read low 0.993 | locus YOR080W, strain dia2, active compounds read low 0.997 | locus YOR083W, strain WHI5, active compounds read low 1.01 | locus YOR106W, strain vam3, active compounds read low 1.02 | locus YOR136W, strain idh2, active compounds read low 1.01 | locus YOR144C, strain elg1, active compounds read low 1.01 | locus YOR184W, strain ser1, active compounds read low 1.01 | locus YOR265W, strain rbl2, active compounds read low 1.01 | locus YOR270C, strain vph1, active compounds read low 1.03 | locus YOR290C, strain snf2, active compounds read low 1.02 | locus YOR316C, strain cot1, active compounds read low 1.01 | locus YPL051W, strain arl3, active compounds read low 1.01 | [14] 0.989 | locus YPL078C, strain atp4, active compounds read low 1.01 | locus YPL106C, strain sse1, active compounds read low 0.988 | locus YPL240C, strain hsp82, active compounds read low 1.01 | [15] 1.01 | locus YPR119W, strain clb2, active compounds read low 1 | locus YPR141C, strain kar3, active compounds read low 1.01 | locus YPR163C, strain tif3, active compounds read low 1.01 | locus YPR167C, strain met16, active compounds read low 1.01 | strain wtn01, active compounds read low 0.997

CN1c2ccccc2C(=O)/C(=N/Nc2ccccc2F)S1(=O)=O
inactive: [1] 1 | [2] 1.02 | [3] 1.02 | locus YDR150W, strain NUM1, active compounds read low 1.04 | locus YEL061C, strain CIN8, active compounds read low 1.01 | [4] 1.02 | locus YHR030C, strain SLT2, active compounds read low 0.991 | locus YHR087W, strain rtc3, active compounds read low 1.01 | [5] 0.997 | [6] 1.01 | [7] 1.02 | [8] 1 | [9] 0.999 | locus YLR058C, strain SHM2 (second series), active compounds read low 1.02 | locus YLR085C, strain ARP6, active compounds read low 0.965 | [10] 1.01 | locus YML094W, strain GIM5, active compounds read low 0.995 | locus YMR219W, strain ESC1, active compounds read low 1.01 | [11] 1.01 | [12] 1.02 | locus YNL298W, strain CLA4 (second series), active compounds read low 0.995 | [13] 1.01 | locus YNR030W, strain Alg12, active compounds read low 0.997 | [14] 1.03 | [15] 0.993 | locus YPR135W, strain CTF4, active compounds read low 1.06
